Shown are actives, neighbours in structure and some others; about 9.2% of the full set was active somewhere.
SMN2 splice enh = increases expression of the SMN2 splice variant. HEK293 SMN2-luciferase splicing reporter, luminescence, 30-36 h. Potency, µM (doses to about 46.1 µM), without a hit: top-dose activity change, positive = activation, usual class: activators. hit rate 2.8% among 210,000; further: % of control where 0% means no effect; nearly all actives have a fitted effect of over 55% in size
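qHTS luciferase splicing reporter: luminescence rises when SMN2 exon 7 is included in transfected HEK293 cells. Compound exposure lasted 30-36 h at 37C, with 4.5 mM final sodium butyrate as control, followed by a ONE-Glo read.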
ELG1 DNA repair = ELG1-dependent DNA repair inhibition; Potency, µM (top dose mostly 46.1 µM), for inactives: at the top dose activity change, negative = inhibition, most hits filed as inhibitors; HEK293T ELG1-luciferase reporter, luminescence, 16 h; DNA damage induced by 5-fluorouridine; hit rate 2.3% among 330,000; further: on the % scale 0 is the no-effect control and ±100 the full control effect; nearly all actives have a fitted effect of over 55% in size
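HEK293T cells expressing luciferase-tagged ELG1 (2,000/well) received 5-Fluorouridine plus compound or DMSO for 16 hr at 37 °C. Luciferase was read by ONE-Glo luminescence after 30 min at room temperature.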
NPC1 prom act = activates the NPC1 promoter | Huh7 NPC1 promoter luciferase reporter, 24 h | AID 485313 | hit rate 2.4% among 320,000 | Potency, µM (highest dose often 9.22 µM), without a hit: at the highest dose activation, hits mostly activators; further: % of control where 0% means no effect; nearly all actives have a fitted effect of over 60% in size
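In 1536-well qHTS, Huh7 cells harboring an NPC1 promoter–luciferase construct received compound for 24 h; activation was quantified by luminescence following luciferase reagent addition.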
ELG1 genotoxic = induces genotoxicity in HEK293T cells with luciferase-tagged ELG1; HEK293T ELG1-luciferase reporter, luminescence, 16 h; Potency, µM (highest dose often 46 µM), for inactives: top-dose activity change, positive = activation, most hits filed as activators; hit rate 1.3% among 330,000; AID 504466; further: % of control where 0% means no effect; nearly all actives have a fitted effect of over 60% in size
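Quantitative HTS format in 1536-well plates. HEK293T ELG1-luciferase reporter cells receive test compound and are incubated 16 hr at 37 °C, 5% CO2; ONE-Glo added, 30 min room temperature, then luminescence read.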
FLuc modulator = inhibits or activates purified firefly luciferase, miR-21 counter-screen; P08659; purified FLuc, Km substrates, luminescence inhibition; Potency, µM (highest dose often 57.5 µM), for inactives: at the top dose activity change, negative = inhibition, hits mostly inhibitors; hit rate 6.9% among 360,000; AID 588342;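 further: plate controls were vehicle for no effect and reference inhibitor for full effect; nearly all actives have a fitted effect of over 55% in size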
Target sequence (P08659 whole entry, looked up): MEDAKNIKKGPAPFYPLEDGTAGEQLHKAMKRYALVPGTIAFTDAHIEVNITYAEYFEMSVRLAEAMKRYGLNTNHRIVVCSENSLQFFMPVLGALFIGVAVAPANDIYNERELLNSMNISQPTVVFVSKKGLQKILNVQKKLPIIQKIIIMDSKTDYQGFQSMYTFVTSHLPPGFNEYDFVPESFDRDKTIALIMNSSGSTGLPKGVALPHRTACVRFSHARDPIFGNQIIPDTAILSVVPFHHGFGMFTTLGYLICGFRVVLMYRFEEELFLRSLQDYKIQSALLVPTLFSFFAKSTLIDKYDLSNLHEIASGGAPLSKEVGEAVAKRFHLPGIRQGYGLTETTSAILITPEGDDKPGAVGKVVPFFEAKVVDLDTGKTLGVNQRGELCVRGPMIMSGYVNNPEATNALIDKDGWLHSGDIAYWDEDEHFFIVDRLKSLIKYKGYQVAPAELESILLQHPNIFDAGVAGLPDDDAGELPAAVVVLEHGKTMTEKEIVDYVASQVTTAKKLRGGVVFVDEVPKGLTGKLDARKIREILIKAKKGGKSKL
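Purified P. pyralis luciferase, 10 nM final, with Km-level 10 uM D-luciferin and 10 uM ATP in 50 mM Tris acetate pH 7.5, 10 mM Mg acetate, 0.01% Tween-20, 0.05% BSA; 6-point qHTS titration about 60 µM downward; luminescence read.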
Rab9 promoter act = Rab9 promoter activation; Huh7 Rab9 promoter-luciferase reporter, luminescence, 24 h; hit rate 2.8% among 320,000; Potency, µM (series often up to 9.22 µM), for the others: at the highest dose activation, negative = inhibition, hits mostly activators; further: % of control where 0% means no effect; nearly all actives have a fitted effect of over 60% in size
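Rab9 promoter-driven luciferase in stably transfected Huh7 cells; 1500 cells/well rested 2 h, exposed to compound in DMSO for 24 h at 37 °C, 5% CO2. Luminescence read 10 min after adding luciferase reagent at ambient temperature.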
* marks the source's active call; other numbers are inactive results; ? = inconclusive; · = not tested or not shown; [ ] = another dose, or the depositor's remark. The call rests on the fitted dose curve; in most records, active means well fitted curve in the direction sought with a large enough effect; inconclusive means small, poorly fitted or top-dose-only effect, or another doubt; inactive means no such curve, though single readings can be large; an effect the other way counts as inactive or inconclusive. Potency means the concentration at half of the fitted maximal effect.

SMILES	SMN2 splice enh	ELG1 DNA repair	NPC1 prom act	ELG1 genotoxic	FLuc modulator	Rab9 promoter act
O=C(N=Nc1c(O)[nH]c2ccccc12)c1cccs1	11µM*	?	?	12%	2.1µM*	2.5µM*
Cc1ccccc1CSc1nc2cccnc2n1Cc1ccc(C(=O)NC2CC2)cc1	·	·	·	·	6µM*	·
O=c1oc2cc(O)ccc2cc1-c1nc(-c2ccc(Cl)c(Cl)c2)cs1	·	·	·	·	-4%	·
COc1ccc(OCc2cc(C(=O)N(C)Cc3cc(C4CC4)n[nH]3)no2)c(Cl)c1	·	?	3.5µM*	?	12µM*	2.8µM*
COc1ccc(-c2cc(C(=O)N3CCOCC3)no2)cc1OC	21%	?	?	?	?	22%
COc1ccc(C2=NCCn3nc4cc([N+](=O)[O-])ccc4c32)cc1	·	10%	8%	6%	3%	0%
COc1cc(/C=C2\SC(=O)NC2=O)ccc1Oc1ccc([N+](=O)[O-])cn1	·	21µM*	8%	0%	?	0%
CCS(=O)(=O)c1ccc2oc(Nc3ccc(OC)c(OC)c3)nc2c1	·	9%	9%	12%	-18%	5%
Cc1cc(C)n2c(Nc3ccc(C(C)C)cc3)c(-c3ccsc3)nc2n1	1%	·	·	·	11µM*	·
Nc1ccc2oc(CCc3ccccc3)nc2c1	18µM*	?	2.5µM*	?	9.5µM*	0.71µM*
O=C(c1ccc2c(c1)OCCO2)N(Cc1cccnc1)c1nc2ccc(F)cc2s1	·	·	·	·	17µM*	·
Cc1ccc(N=C2NC(=O)/C(=C/c3cccn3C)S2)c(C)c1	·	?	0%	-8%	0%	0%
CC(=O)Nc1nc2c(s1)CCc1ccccc1-2	·	?	14%	0%[9.26 µM]	?	3%
O=C(CSc1nnc(-c2ccc3c(c2)OCO3)o1)Oc1ccccc1	·	·	·	·	-3%	·
COc1cc(/C=N/n2c(-c3ccccc3)n[nH]c2=S)cc(OC)c1OC	·	4.1µM*	2%	4%	3%	-3%
Cc1cc(C)nc(N=Nc2c(O)n(Cc3ccc(Cl)cc3)c3ccccc23)n1	3%	23µM*	0%	0%	?	-2%
COc1ccc(-n2nc3ccc(NC(=O)c4cc5ccccc5o4)cc3n2)cc1Cl	-7%	·	·	·	-5%	·
O=C(Nc1cccc(C(=O)O)c1)/C(=C\c1ccccc1)NC(=O)c1cccc2ccccc12	·	5%	-4%	0%	21µM*	0%
COc1cc(/C=N/NC(=O)c2ccc3ccccc3c2)ccc1Oc1ccc([N+](=O)[O-])cn1	-34%	16µM*	-7%	-9%	-9%	-6%
COc1cc(/C=N/NC(=O)c2cccc(N3CCCC3=O)c2)ccc1O	·	28%	-3%	9%	?	3%
Cc1cccc(C(=O)N[C@H](C(=O)Nc2nccs2)C(C)C)c1	·	-6%	0%	0%	-4%	1%
Cc1ccccc1CNC(=O)c1sc2ncnc(N(C)C3CCCCC3)c2c1C	·	·	·	·	4%	·
CCOC(=O)CNc1ncnc2c1nnn2C	·	·	·	·	1%	·
CCOC(=O)NC(=O)CSc1nc(C)cc(C(F)(F)F)c1C#N	3%	?	22%	13%	-12%[2.3 µM]	21%
COc1ccc(C(=O)Nc2cc(Cl)ccc2OC(=O)c2ccc(OC)cc2)cc1	24%	?	3.5µM*	?	?	?
COC(=O)Nc1nnc(-c2ccco2)s1	·	?	4%	5%	-15%	15%
Cc1nc2nc[nH]n2c(=O)c1CCOC(=O)c1ccccc1F	·	-10%	-4%	3%	11µM*	13%

Compound activity deposited in PubChem BioAssay by National Center for Advancing Translational Sciences (NCATS).
